Screens as filed in PubChem BioAssay.
CBX7 inh = inhibitors of human CBX7 binding to H3K27me3 peptide. AlphaScreen His6-CBX7 / biotin-H3K27me3 peptide binding; hits give low values. 66,000 tested, 1.1% active. normalised signal (fraction of DMSO) (no concentration beside the values); in the data active = normalised signal below about 0.5
Target sequence (O95931 whole entry, looked up): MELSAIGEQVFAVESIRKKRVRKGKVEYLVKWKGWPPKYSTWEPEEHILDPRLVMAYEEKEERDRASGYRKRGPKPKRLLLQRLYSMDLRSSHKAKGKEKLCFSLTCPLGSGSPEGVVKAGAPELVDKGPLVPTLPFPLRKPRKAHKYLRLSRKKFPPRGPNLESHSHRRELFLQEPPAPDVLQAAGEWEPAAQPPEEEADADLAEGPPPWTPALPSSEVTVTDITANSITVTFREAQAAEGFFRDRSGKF
* = called active by the depositor; ! = a repeat was not active. The full list was thinned out, with hits kept by preference.

Screening Clc1ccc2nc(-c3ccc(N4CCOCC4)cc3)c(Nc3ccc4c(c3)OCCO4)n2c1 returned CBX7 inh 1.14.
Screening CCN(Cc1ccccc1)C(=O)CCc1nc(-c2ccccc2F)no1 returned CBX7 inh 1.06.
COc1ccc(NC(=O)C(Cc2ccccc2)NS(=O)(=O)c2cccc3cccnc23)cc1 (configuration not stated) was read as CBX7 inh 1.04.
Screening CCC1CCCCN1S(=O)(=O)c1ccc(C(=O)Nc2nnc(-c3cccs3)o2)cc1 (configuration not stated) returned CBX7 inh 0.908.
COc1ccc(-c2nnc(NC(=O)c3ccc(S(=O)(=O)N4CC(C)CC(C)C4)cc3)o2)cc1 (configuration not stated) was read as CBX7 inh 0.915.
O=C(O)c1ccc(Nc2nc(-c3ccccc3)cs2)cc1 was read as CBX7 inh 0.862.
For CCc1nnc(NC(=O)c2ncn[nH]2)s1 the results were CBX7 inh 0.382*.
Screening CCCCc1nn(-c2ccccc2F)c2c1C(=O)CC(c1ccccc1)C2 (configuration not stated) returned CBX7 inh 1.02.
Screening O=C(O)c1c[nH]c2ccc(S(=O)(=O)N3CCCCC3c3cccnc3)cc2c1=O (configuration not stated) returned CBX7 inh 0.4*.
`CCCCN(C)S(=O)(=O)c1ccc(C(=O)Nc2nnc(CC)o2)cc1` gave CBX7 inh 0.394*.
`COc1ccccc1NC(=O)CSc1nccn1-c1ccc(Cl)cc1` gave CBX7 inh 0.509.
For CN(Cc1ccccc1)S(=O)(=O)c1ccc(C(=O)Nc2nc(-c3ccccn3)cs2)cc1 the results were CBX7 inh 0.94.
For Cc1cccc2c1-c1sc(C(=O)N(CCC#N)c3ccccc3)cc1CO2 the results were CBX7 inh 1.17.
Screening COc1ccc(NC(=O)C2CC(=O)N(c3ccc(OC(C)C)cc3)C2)cc1 (configuration not stated) returned CBX7 inh 0.952.
Screening CC1(C)CC(=O)c2cc(C(=O)Nc3ccc4c(c3)C(=O)NC4=O)c(=O)n(-c3ccccc3)c2C1 returned CBX7 inh 1.02.
For COc1cccc(-c2nn(C)c3sc(C(=O)NCCc4ccc(OC)c(OC)c4)cc23)c1 the results were CBX7 inh 0.995.
CCc1ccccc1Nc1nc(-c2c(C)nc3ncccn23)cs1 was read as CBX7 inh 0.77.
`CCOC(=O)c1cnc2c(C)cc(C)cc2c1Nc1ccc(Cl)cc1` gave CBX7 inh 1.24.
Screening CCCCN(CC)S(=O)(=O)c1ccc(C(=O)Nc2nnc(-c3cccs3)o2)cc1 returned CBX7 inh 0.902.
For COc1ccc(Cl)cc1-c1nc(-c2cccs2)no1 the results were CBX7 inh 1.12.
Cc1nnc(Nc2ccc(S(=O)(=O)Nc3nccs3)cc2)c2ccccc12 was read as CBX7 inh 0.492*.
O=C(Nc1ccc(Cl)cc1)Nc1ccc(Nc2ccccc2)cc1 was read as CBX7 inh 0.885.
`CCOc1ccc(S(=O)(=O)Nc2ccccc2C)cc1-c1nc2c(C(C)(C)C)nn(C)c2c(=O)[nH]1` gave CBX7 inh 0.908.
Screening CCCC(=O)NC(c1ccccc1OC)c1cc(Cl)c2cccnc2c1O (configuration not stated) returned CBX7 inh 0.841.
`COc1ccc(NC(=O)C2CC2(c2ccc(C)cc2)c2ccc(C)cc2)cc1` (configuration not stated) gave CBX7 inh 1.01.
`c1ccc(COc2ccc(Oc3ncnc4sc5c(c34)CCCC5)cc2)cc1` gave CBX7 inh 1.18.
`CN(C1CCCCC1)S(=O)(=O)c1ccc(C(=O)Nc2ccc(-c3nc4ccccc4[nH]3)cc2)cc1` gave CBX7 inh 1.
COc1ccc(CNS(=O)(=O)c2ccc3c(c2)CC(=O)N3)cc1 was read as CBX7 inh 0.847.
Cc1ccc(C(=O)Nc2ccc(-c3nc4ccccc4o3)cc2)c(Cl)c1 was read as CBX7 inh 1.06.
CCCCCCCNC(=O)COc1ccc2c(c1)C(=O)CC(C)(C)O2 was read as CBX7 inh 1.04.
COCCN(CCOC)S(=O)(=O)c1ccc(C(=O)Nc2nnc(C3CC3)o2)cc1 was read as CBX7 inh 0.543.
c1ccc(Cn2c(NCc3ccc4c(c3)OCO4)nc3ccccc32)cc1 was read as CBX7 inh 0.937.
For CC(=O)Nc1ccc(NS(=O)(=O)c2cccc3cccnc23)cc1 the results were CBX7 inh 1.
`COCc1nnc(NC(=O)c2ccc(S(=O)(=O)N(C)C)cc2)o1` gave CBX7 inh 0.559.
`N#CCNC(=O)c1cc2nc(-c3cccs3)cc(C(F)(F)F)n2n1` gave CBX7 inh 1.09.
O=C1c2ccccc2C(Nc2ccccn2)N1Cc1ccccc1 (configuration not stated) was read as CBX7 inh 0.907.
`O=C(CS(=O)(=O)c1nc(-c2ccccc2)cn1-c1ccc(Cl)cc1)Nc1ccccc1F` gave CBX7 inh 0.483*.
`CCCCNC(=O)C1CC(=O)N(CCc2ccccc2)C1` (configuration not stated) gave CBX7 inh 1.
`Cc1onc(-c2ccccc2Cl)c1C(=O)NC(C)CCCC(C)C` (configuration not stated) gave CBX7 inh 1.11.
`O=C(NCc1ccc2c(c1)OCO2)[C@@H](c1ccccc1)N1Cc2ccccc2C1=O` gave CBX7 inh 1.05.
For CCOc1cccc(C2CC(=O)NC3=C2C(=O)CCC3)c1 (configuration not stated) the results were CBX7 inh 1.14.
For CCOc1ccc(Nc2nc(-c3ccc(Cl)c(Cl)c3)cs2)cc1 the results were CBX7 inh 0.821.
For CCC1CCCCN1S(=O)(=O)c1ccc(C(=O)Nc2nnc(-c3cccc(OC)c3)o2)cc1 (configuration not stated) the results were CBX7 inh 0.914.
Screening COc1ccc(-c2cc(C(=O)Nc3cc(C)n(Cc4ccc(Cl)cc4)n3)no2)cc1 returned CBX7 inh 0.994.
`O=S(=O)(Nc1nccs1)c1ccc(Nc2nnc(-c3ccc(Cl)cc3)c3ccccc23)cc1` gave CBX7 inh 0.23*.
`Clc1ccc2nc(-c3ccccc3)c(Nc3ccc4c(c3)OCCO4)n2c1` gave CBX7 inh 1.07.
`O=C(Nc1nnc(-c2ccccc2)o1)c1ccc(F)c(S(=O)(=O)N2CCOCC2)c1` gave CBX7 inh 0.117*!.
Screening Clc1ccc(-c2csc(Nc3ccc(Oc4ccccc4)cc3)n2)cc1 returned CBX7 inh 0.54.
COc1ccc(N2CCN(C3CC(=O)N(c4cccc(Cl)c4)C3=O)CC2)cc1 (configuration not stated) was read as CBX7 inh 1.06.
Screening Cc1nc2sccn2c1-c1csc(Nc2ccccc2)n1 returned CBX7 inh 0.741.
For Cn1c(C(=O)N2CCCC(C(=O)NC3CCCCCC3)C2)cc2sccc21 (configuration not stated) the results were CBX7 inh 0.896.
For COc1ccc(Nc2c(-c3ccccn3)nc3ccc(C)cn23)cc1 the results were CBX7 inh 0.0598*.
COc1ccc(OC)c(NC(=O)c2c(NCc3cccnc3)sc3c2CCC(C)C3)c1 (configuration not stated) was read as CBX7 inh 0.649.
`CCOC(=O)c1cnc2ccc(C)cc2c1Nc1ccc(N2CCOCC2)cc1` gave CBX7 inh 0.893.
Screening CCCCNC(=O)c1c[nH]c2ccc(S(=O)(=O)N(C)Cc3ccccc3)cc2c1=O returned CBX7 inh 1.1.
COc1ccc(-c2nc(SCC(=O)NC3CCCC3)c(-c3ccc(C)cc3)[nH]2)cc1OC was read as CBX7 inh 0.988.
CCOc1ccccc1NC(=O)c1sc2ncn(CC(=O)N3CCCCC3C)c(=O)c2c1C (configuration not stated) was read as CBX7 inh 0.96.
CCCCOC(=O)c1ccc(NC(=O)CSc2nc3ccccc3n2C)cc1 was read as CBX7 inh 1.01.
CC1CN(S(=O)(=O)c2ccc(C(=O)Nc3nnc(-c4ccc(F)cc4)o3)cc2)CC(C)O1 (configuration not stated) was read as CBX7 inh 0.0116*.
